# Hits are enriched below; roughly 3.3% of the tested compounds scored in any of these assays.
# SIRT5 inh: SIRT5 desuccinylase inhibitors, primary screen, biochemical, fluorescence imaging, single point, set 5. Purified SirT5, succinyl-peptide AMC, trypsin-coupled fluorescence. inhibition, % at 15 µM. 330,000 tested, 1.1% active. AID 652115, 2013; in the data active = inhibition above about 15%
# Target sequence (Q9NXA8 whole entry, looked up): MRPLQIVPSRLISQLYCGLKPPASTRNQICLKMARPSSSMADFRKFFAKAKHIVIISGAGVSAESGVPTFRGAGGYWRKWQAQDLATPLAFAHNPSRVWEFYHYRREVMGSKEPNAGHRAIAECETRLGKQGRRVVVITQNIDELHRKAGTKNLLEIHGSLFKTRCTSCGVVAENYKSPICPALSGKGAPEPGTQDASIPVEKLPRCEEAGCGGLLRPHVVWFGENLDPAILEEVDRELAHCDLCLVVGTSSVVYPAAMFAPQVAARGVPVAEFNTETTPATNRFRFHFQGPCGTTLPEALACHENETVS
# INS-1E GSIS act: GLuc luminescence reporter in INS-1E cells, primary screen for activators of glucose-dependent secretion of insulin | activation, % at 16.6 µM | 370,000 tested, 0.61% active | AID 743287, 2014 | INS-1E GLuc reporter insulin secretion, 2-3 h;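 active = lowest replicate activation of at least 40%, so every replicate reaches that level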
# FGF22 binding-1: binders of human FGF22 protein, primary screen, FGF22 synaptogenesis inhibitor project, biophysical, thermal shift, single point | Fibroblast growth factor 22 (Homo sapiens), Q9HCT0 | recombinant FGF22 thermal shift, SYPRO orange fluorescence; percent of sucrose octasulfate shift, DMSO zero | activity (Tm shift, normalised), % at 9.99 µM | 340,000 tested, 1.5% active;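 active = mean Tm shift, scaled 0 neutral to 100 positive control, at about 1.3% or above, every replicate too, limit read from the data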
# ERAP1 HTS inh: human ERAP1 aminopeptidase inhibitors, primary screen, biochemical, single point, plate reader; Endoplasmic reticulum aminopeptidase 1 (Homo sapiens), Q9NZ08; recombinant ERAP1, Leu-AMC fluorescence, 60 min; inhibition, % at 10.7 µM; 340,000 tested, 0.15% active; AID 652197, 2013;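 active = mean replicate inhibition of at least 30%, or all replicates individually reaching that 30% level; inactive = mean below 30% and not every replicate reaching it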
# Casp6 inh: human caspase-6 inhibitors, primary screen, biochemical, VEID-R110 fluorescence, single point, set 2; inhibition, % at 12.5 µM; 350,000 tested, 0.53% active; P55212; purified caspase-6, Z-VEID-R110 cleavage fluorescence; AID 686996, 2013;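 active = mean inhibition across replicates at least about 35%, with every replicate also reaching that limit, limit read from the data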
# FGF22 binding-2: binders of human FGF22 protein, dose response, FGF22 synaptogenesis inhibitor project, biophysical, thermal shift, cherry-pick retest; shares compounds with FGF22 binding-1; recombinant FGF22 thermal shift, SYPRO orange fluorescence; thermal shift activity, °C (ΔTm) at 38 µM; 1,000 tested, 2% active; AID 720646, 2013;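 active = fitted rise in melting shift crosses a set limit at or below the top valid dose tested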
# SYPRO no-protein: compound-only thermal shift signal without protein, dose response, artefact control for FGF22 binder project, biochemical, cherry-picked samples, RT-PCR instrument; shares compounds with FGF22 binding-1; compound-only SYPRO orange thermal shift counter-screen, no protein; AC50, µM (doses to about 38 µM); 1,000 tested, 2% active;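 active = rising signal whose fitted curve reaches the 0.54 level within the top valid dose, showing a melting point, actives reach about 13 µM in these data; inactive = the rest, including activity in the opposite direction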; note: value is where the raw curve crosses a fixed level and not half-maximal
# Hits are given with their value; 0 = inactive; - = not tested or not shown.
SMILES,SIRT5 inh,INS-1E GSIS act,FGF22 binding-1,ERAP1 HTS inh,Casp6 inh,FGF22 binding-2,SYPRO no-protein
COC(=O)[C@]1(C)N[C@H](CN(C)C(=O)Nc2ccccc2)[C@@H]2C(=O)N(Cc3ccccc3)C(=O)[C@@H]21,0,0,0,0,0,-,-
COc1ccc(/C=C2/S/C(=N/S(=O)(=O)Cc3ccccc3)NC2=O)cc1OC,0,79,0,0,0,-,-
C[C@H]1CN([C@@H](C)CO)S(=O)(=O)c2ccc(/C=C/c3ccccc3)cc2O[C@H]1CN(C)C(=O)Nc1ccc(F)cc1,0,0,0,0,0,-,-
COc1ccc(-c2ccc([C@@H]3[C@@H](CO)N4CCCCN(C(=O)c5ccc(F)cc5)C[C@@H]34)cc2)cc1,0,0,34.3,0,0,0,9.01µM
COC(=O)C1=C(C)N(Cc2cccc(C(F)(F)F)c2)C(=NCc2cccc(C(F)(F)F)c2)NC1c1ccc(Cl)cc1 (centres undefined),0,785,0,0,0,-,-
O=C(Cc1cccs1)Nc1nnc(Cc2ccccc2)s1,-,0,-,-,-,-,-
O=C(c1ccc2c(c1)OCO2)N1CCc2ccccc2C1,-,81,-,-,-,-,-
CCOC(=O)c1c(C)[nH]c(C(=O)COC(=O)c2cccnc2Cl)c1C,0,0,0,0,0,-,-
CCOCCCNC(=O)/C(C#N)=C/c1cc(OC)c(O)c([N+](=O)[O-])c1,0,0,0,0,0,-,-
O=[N+]([O-])c1cccc(S(=O)(=O)Nc2ccc(-c3ccc(N4CCOCC4)nn3)cc2)c1,0,0,2.5,0,0,0,0
COc1ccc2c3c(n(C)c2c1)[C@@H](CO)N(C(=O)Cc1ccccc1)CC31CCN(C(C)=O)CC1,-,0,0,-,-,-,-
CO[C@H]1CN(C)C(=O)c2ccc(NC(=O)NC(C)C)cc2OC[C@@H](C)N(Cc2cncnc2)C[C@H]1C,-,0,-,-,-,-,-
Cc1ccc(S(=O)(=O)Nc2ccc3c(c2)C(=O)N([C@H](C)CO)C[C@@H](C)[C@@H](CN(C)C(=O)Nc2ccccc2)OCCCC[C@@H](C)O3)cc1,0,0,0,0,0,-,-
Cc1ccc(S(=O)(=O)N(C)C[C@@H]2Oc3cc(C#Cc4ccccc4)ccc3S(=O)(=O)N([C@H](C)CO)C[C@@H]2C)cc1,0,0,0,0,0,-,-
COc1ccc(NC(=O)/C=C/C(=O)O)c([N+](=O)[O-])c1,0,0,2.2,0,0,0,0
Cc1ccc(C(=O)OC(C)CN2CCN(C)CC2)cc1 (centres undefined),22,0,0,0,0,-,-
O=C(NCCN1CCOCC1)/C(=C\c1ccccc1Cl)NC(=O)c1ccccc1,0,0,0,0,0,-,-
O=C(COC(=O)CSc1ccc([N+](=O)[O-])cc1)NCCC1=CCCCC1,0,0,5.5,0,0,0,0
COc1cc(CN2CCN(C(c3ccccc3)c3ccccc3)CC2)cc(OC)c1OC,0,-,0,0,0,-,-
O=C(C[C@H]1C[C@@H]2c3cc(NC(=O)c4cccnc4)ccc3O[C@@H]2[C@@H](CO)O1)NCCc1ccccc1,0,0,0,0,0,-,-
Cc1cccc(COCC(Cc2ccccc2)N2CCN(C(=O)c3cccc(Cl)c3)CCC2=O)c1 (centres undefined),-,0,0,-,0,-,-
C=CCOc1ccc(Br)cc1CNCC,0,0,0,0,0,-,-
CO[C@@H]1CN(C)C(=O)c2ccc(NS(=O)(=O)c3ccc(F)cc3)cc2OC[C@@H](C)N(C)C[C@H]1C,-,0,205.8,0,0,0,0
CCCN(C)C[C@H]1Oc2cc(C#Cc3cccc(F)c3)ccc2S(=O)(=O)N([C@H](C)CO)C[C@@H]1C,0,0,0,0,0,-,-
